# Data published in PubChem BioAssay (NCATS).
# Inconclusive results are not listed. Where a call stands in place of a potency, no number is given. Calls of active or inactive are those of the source. Unless noted, the call rests on the fitted dose curve; in most records, active means well fitted curve in the direction sought with a large enough effect; inconclusive means small, poorly fitted or top-dose-only effect, or another doubt; inactive means no such curve, though single readings can be large; an effect the other way counts as inactive or inconclusive.
# Legend:
# [1] = Nrf2 qHTS screen for inhibitors: Validation (AID 493153; active means well fitted inhibition curve with a large enough effect in the main read-out, with a control signal flat, not every such curve was filed as active; further: potency means the concentration at half of the fitted maximal effect); conditions: Potency: luciferase luminescence; viability change: measured here: cytotoxicity max response
# How it was run: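 Dose-response validation uses reporter A549 cells with firefly luciferase under an antioxidant response element. Compounds stay on cells 18-24 h at 37°C, and luminescence indicates Nrf2-driven transcription.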
# [2] = qHTS for Inhibitors of Cell Surface uPA Generation: Validation Assay (AID 493164);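 further: RAW 264.7 macrophage cells exposed to compound for 18 h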
# How it was run: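 RAW 264.7, 4000 cells/well, o/n plating; cpd 7-pt 1:5 dilution 2.45 nM–38.3 uM final; 18 h, 37 C/5% CO2; ATP-Lite, 5 s luminescence exposure.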
# [3] = biological target: Galactokinase (Homo sapiens) (UniProt P51570); assay: qHTS Validation Assay for Inhibitors of Human Galactokinase (GALK) (AID 493189)
# Galactokinase (Homo sapiens), sequence (P51570 whole entry, looked up): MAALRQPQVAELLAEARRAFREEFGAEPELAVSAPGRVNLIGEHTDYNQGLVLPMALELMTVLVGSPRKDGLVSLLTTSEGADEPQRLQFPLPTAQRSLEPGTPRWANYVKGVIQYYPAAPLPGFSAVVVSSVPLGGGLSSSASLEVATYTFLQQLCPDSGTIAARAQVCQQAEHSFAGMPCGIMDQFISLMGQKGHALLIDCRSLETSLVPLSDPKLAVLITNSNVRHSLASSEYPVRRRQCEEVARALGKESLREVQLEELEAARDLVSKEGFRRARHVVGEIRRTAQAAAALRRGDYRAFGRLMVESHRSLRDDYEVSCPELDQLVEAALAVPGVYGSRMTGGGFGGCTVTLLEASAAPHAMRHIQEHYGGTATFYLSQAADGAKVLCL
# How it was run: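 GALK (5 nM) with 35 uM ATP and 100 uM galactose in HEPES pH 8.0 with MgCl2, NaCl, DTT and BSA. Reaction ran 1 h at room temperature. Residual ATP read by Kinase-Glo Plus luminescence.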
# [4] = Validation screen for small molecules that induce DNA re-replication in SW480 colon adenocarcinoma cells (AID 504364)
# How it was run: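 Cells are treated 48 hr with test compound, stained 40 min with Hoechst at 37 C, and scanned for nuclear fluorescence; compounds inducing re-replication increase nuclei with elevated intensity.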
# [5] = biological target: Peptidyl-prolyl cis-trans isomerase NIMA-interacting 1 (Homo sapiens) (UniProt Q13526); assay: qHTS Validation Assay to Find Inhibitors of Pin1 (AID 504536; active means well fitted inhibition curve with a large enough effect in the polarisation, with a control signal flat, not every such curve was filed as active; the % refers to the polarisation)
# Peptidyl-prolyl cis-trans isomerase NIMA-interacting 1 (Homo sapiens), sequence (Q13526 whole entry, looked up): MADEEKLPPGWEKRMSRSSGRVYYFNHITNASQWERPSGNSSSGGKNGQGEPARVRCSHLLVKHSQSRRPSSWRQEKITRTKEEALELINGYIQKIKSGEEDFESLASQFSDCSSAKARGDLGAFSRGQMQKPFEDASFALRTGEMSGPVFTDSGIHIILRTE
# How it was run: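 Fluorescence polarization competition: compounds (titration) displace HiFluor-488-labeled Pin1-1b peptide from Pin1 (0.3 uM final) in pH 7.5 HEPES buffer with DTT, 10 min at room temperature; %Activity normalized to no-enzyme wells, curves fitted.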
# [6] = biological target: Phosphoglycerate kinase, glycosomal (Trypanosoma brucei brucei) (UniProt P07378); assay: qHTS Validation Assay to Find Inhibitors of Phosphoglycerate Kinase (AID 504547)
# Phosphoglycerate kinase, glycosomal (Trypanosoma brucei brucei), sequence (P07378 whole entry, looked up): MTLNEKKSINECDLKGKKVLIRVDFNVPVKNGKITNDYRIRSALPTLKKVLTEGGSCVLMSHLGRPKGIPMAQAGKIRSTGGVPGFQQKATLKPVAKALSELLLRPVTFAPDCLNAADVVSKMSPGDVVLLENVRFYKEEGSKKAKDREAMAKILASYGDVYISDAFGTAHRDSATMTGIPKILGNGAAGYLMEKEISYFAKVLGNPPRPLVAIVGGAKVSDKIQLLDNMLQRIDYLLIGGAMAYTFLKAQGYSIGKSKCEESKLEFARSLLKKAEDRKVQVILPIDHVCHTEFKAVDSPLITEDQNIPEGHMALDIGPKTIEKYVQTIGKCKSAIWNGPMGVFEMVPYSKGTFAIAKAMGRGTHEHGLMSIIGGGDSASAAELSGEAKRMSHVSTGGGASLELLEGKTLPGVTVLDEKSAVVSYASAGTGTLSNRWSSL
# How it was run: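 PGK activity was coupled to GAPDH (100nM final), which generates the unstable substrate 1,3-bisphosphoglycerate in-well. Reactions ran 60 minutes at room temperature in 100mM TEA pH 7.6, 5mM MgCl2, 0.01% Tween-20, then Kinase-Glo Plus luminescence was read.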
# [7] = biological target: phosphoglycerate mutase (Leishmania major) (UniProt Q4Q090); assay: qHTS Validation Assay to Find Inhibitors of Phosphoglycerate Mutase (AID 504548); conditions: Potency: inhibition qHTS;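 further: end-point luminescence from Kinase-GloPlus after the PGAM reaction; series mostly up to about 58 µM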
# phosphoglycerate mutase (Leishmania major), sequence (Q4Q090 1-553): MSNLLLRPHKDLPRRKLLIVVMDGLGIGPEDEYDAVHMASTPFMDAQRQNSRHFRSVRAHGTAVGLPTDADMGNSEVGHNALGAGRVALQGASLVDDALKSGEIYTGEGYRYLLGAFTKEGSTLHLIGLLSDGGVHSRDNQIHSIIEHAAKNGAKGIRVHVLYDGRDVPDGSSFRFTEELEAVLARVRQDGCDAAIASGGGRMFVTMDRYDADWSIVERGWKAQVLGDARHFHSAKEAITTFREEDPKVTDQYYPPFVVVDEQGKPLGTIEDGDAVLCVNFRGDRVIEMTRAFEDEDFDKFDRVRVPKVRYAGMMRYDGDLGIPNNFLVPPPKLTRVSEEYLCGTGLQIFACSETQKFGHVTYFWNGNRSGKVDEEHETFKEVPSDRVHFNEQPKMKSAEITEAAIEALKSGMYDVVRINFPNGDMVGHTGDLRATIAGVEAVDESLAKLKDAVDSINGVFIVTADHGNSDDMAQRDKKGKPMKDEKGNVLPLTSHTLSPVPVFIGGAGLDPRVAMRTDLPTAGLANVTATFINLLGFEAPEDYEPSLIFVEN
# How it was run: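 Inhibition of L. major PGAM was assessed by Kinase-GloPlus luminescence following a 45-minute room-temperature reaction with enzyme at 1.25nM final.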
# [8] = biological target: Ubiquitin carboxyl-terminal hydrolase 1 (Homo sapiens) (UniProt O94782); assay: Inhibitors of USP1/UAF1: Pilot qHTS (AID 504865);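 further: rhodamine fluorescence freed from ubiquitin-rhodamine substrate followed over time; top concentration of the series differs between compounds; nearly all actives have a fitted effect of over 35% in size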
# Ubiquitin carboxyl-terminal hydrolase 1 (Homo sapiens), sequence (O94782 whole entry, looked up): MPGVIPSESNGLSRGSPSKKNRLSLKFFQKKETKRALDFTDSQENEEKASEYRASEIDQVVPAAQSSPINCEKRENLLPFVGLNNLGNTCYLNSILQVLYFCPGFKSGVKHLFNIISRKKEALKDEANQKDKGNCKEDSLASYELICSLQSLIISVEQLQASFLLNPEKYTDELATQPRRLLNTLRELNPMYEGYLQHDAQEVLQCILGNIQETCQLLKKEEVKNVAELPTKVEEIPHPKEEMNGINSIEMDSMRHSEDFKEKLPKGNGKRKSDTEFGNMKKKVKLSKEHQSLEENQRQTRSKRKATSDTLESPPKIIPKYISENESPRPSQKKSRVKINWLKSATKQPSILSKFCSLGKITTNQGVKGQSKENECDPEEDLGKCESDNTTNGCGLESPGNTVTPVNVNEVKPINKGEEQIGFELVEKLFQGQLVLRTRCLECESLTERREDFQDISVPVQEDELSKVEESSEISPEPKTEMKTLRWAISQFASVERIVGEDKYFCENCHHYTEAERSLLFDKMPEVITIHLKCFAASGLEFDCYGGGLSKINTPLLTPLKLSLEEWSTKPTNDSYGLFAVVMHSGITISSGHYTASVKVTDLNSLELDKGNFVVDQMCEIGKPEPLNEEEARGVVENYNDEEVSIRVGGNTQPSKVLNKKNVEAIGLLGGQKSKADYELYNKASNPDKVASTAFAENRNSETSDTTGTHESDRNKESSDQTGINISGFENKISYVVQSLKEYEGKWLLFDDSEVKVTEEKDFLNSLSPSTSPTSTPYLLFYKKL
# How it was run: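 USP1/UAF1 complex at 1 nM preincubated 15 min at room temperature with compound, then Ub-Rho substrate added at 150 nM final. Fluorescence (480/540 nm) read kinetically in 50 mM HEPES pH 7.8, 0.5 mM EDTA, 1 mM TCEP, 0.1 mg/ml BSA, 0.01% Tween-20.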
# [9] = qHTS for Inhibitors of ATXN expression: Validation of Cytotoxic Assay (AID 588349);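 further: cells exposed to compound for 72 hr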
# How it was run: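 HEK293, compound dose series, 72 hr / 37 degrees C; viability via CellTiter Glo (intracellular ATP).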
# [10] = qHTS for Inhibitors of ATXN expression: Validation (AID 588378); further: series mostly up to about 57 µM; nearly all actives have a fitted effect of over 75% in size
# How it was run: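 HEK293 cells carrying ATXN2-firefly luciferase reporter, treated with compound 24 h at 37 °C. Viability read first by CellTiter-Fluor (405/525 nm), then reporter expression by Bright-Glo luminescence; controls were a known ATXN2 expression inhibitor and a luciferase inhibitor.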
Structure (SMILES),Potency [1],viability change [1],outcome [2],Potency [3],Potency [4],Potency [5],Potency [6],Potency [7],Potency [8],Potency [9],Potency [10]
Oc1ccc(Cn2cc[nH]c2=S)cc1,inactive,0.593%,inactive,inactive,inactive,inactive,inactive,inactive,inactive,inactive,inactive
O=C(O)c1cc(=O)cc(C(=O)O)[nH]1,inactive,-5.74%,inactive,inactive,inactive,inactive,inactive,inactive,inactive,inactive,inactive
NC(N)=[N+]1CCc2ccccc2C1,16.4 µM (active),6.22%,inactive,inactive,inactive,inactive,inactive,inactive,inactive,inactive,–
NCC(O)(CS(=O)(=O)O)c1ccc(Cl)cc1 (configuration not stated),inactive,4.12%,inactive,inactive,inactive,inactive,inactive,inactive,inactive,inactive,–
CC(=O)[C@H]1CCC2C3CC=C4C[C@@H](OS(=O)(=O)O)CC[C@]4(C)C3CC[C@@]21C (some centres not stated),inactive,2.24%,inactive,inactive,inactive,inactive,inactive,inactive,inactive,inactive,inactive
N#CC(C#N)=C(N)/C(C#N)=C/c1ccc(O)cc1,inactive,1.78%,inactive,inactive,inactive,inactive,inactive,inactive,inactive,inactive,inactive
Cc1cccc(C)c1OCC(N)C(C)C (configuration not stated),inactive,4.6%,inactive,inactive,inactive,inactive,inactive,inactive,inactive,inactive,inactive
CCCN(CCc1ccccc1)C1CCc2c(O)cccc2C1 (configuration not stated),inactive,-8.23%,inactive,inactive,inactive,inactive,inactive,inactive,inactive,inactive,–
COC(=O)C(C)(N)Cc1ccc(O)cc1 (configuration not stated),inactive,-3.06%,inactive,inactive,inactive,inactive,inactive,inactive,inactive,inactive,inactive
COc1cc(C(O)C(=O)O)ccc1O (configuration not stated),inactive,10.2%,inactive,inactive,inactive,inactive,inactive,inactive,inactive,inactive,inactive
CCCCOc1cc(CC2CNC(=O)N2)ccc1OC (configuration not stated),inactive,4.87%,inactive,inactive,inactive,inactive,inactive,inactive,inactive,inactive,inactive
CCOC(=O)C12CC1/C(=N/O)c1ccccc1O2 (configuration not stated),inactive,1.91%,inactive,inactive,inactive,inactive,inactive,inactive,inactive,inactive,inactive
O=C(O)c1ccccc1Nc1ccccc1,inactive,10.9%,inactive,inactive,inactive,inactive,inactive,inactive,inactive,inactive,inactive
CCCCCCCCCC(=O)NC(CN1CCOCC1)[C@H](O)c1ccccc1 (some centres not stated),inactive,-4.61%,inactive,inactive,inactive,inactive,inactive,inactive,inactive,inactive,–
CC(C)(C)NCC(O)COc1cccc2[nH]c(=O)[nH]c12 (configuration not stated),inactive,-1.12%,inactive,inactive,inactive,inactive,inactive,inactive,inactive,inactive,–
O=c1ccc2c(OCCCCc3ccccc3)c3ccoc3cc2o1,inactive,4.36%,inactive,inactive,inactive,inactive,inactive,inactive,inactive,inactive,inactive
Nc1ncnc2c1ncn2C1CCCO1 (configuration not stated),inactive,12.1%,inactive,inactive,inactive,inactive,inactive,inactive,inactive,inactive,inactive
CC1CCN=C(N)S1 (configuration not stated),inactive,9.66%,inactive,inactive,inactive,inactive,inactive,inactive,inactive,inactive,inactive
CN(C)C(=O)/N=N/C(=O)N(C)C,inactive,1.53%,inactive,inactive,inactive,inactive,inactive,inactive,inactive,inactive,inactive
Cn1c(=O)c2[nH]c(C3CCCC3)nc2n(C)c1=O,inactive,1.08%,inactive,inactive,inactive,inactive,inactive,inactive,inactive,inactive,–
N[C@@H](Cc1c[nH]c2ccccc12)C(=O)O,inactive,-4.03%,inactive,inactive,inactive,inactive,inactive,inactive,inactive,inactive,inactive
NCCCCN,inactive,-1.47%,inactive,inactive,inactive,inactive,inactive,inactive,inactive,inactive,inactive
NC1(C(=O)O)CCCCC1,inactive,-4.89%,inactive,inactive,inactive,inactive,inactive,inactive,inactive,inactive,–
N=C(N)c1ccccc1,inactive,6.8%,inactive,inactive,inactive,inactive,inactive,inactive,inactive,inactive,inactive
